Some test systems named below: DU-145 prostate; K-562 leukemia; MALME-3M melanoma; MDA-MB-231 breast; RXF 393 renal; SF-268 CNS; SF-295 CNS; SF-539 CNS; UACC-257 melanoma; M14 melanoma; HCT-15 colon; HT29 colon; SNB-75 CNS; SNB-19 CNS; U251 CNS; PC-3 prostate; UACC-62 melanoma; LOX IMVI melanoma; SK-MEL-28 melanoma.
What all share (assay): NCI-60 one-dose screen, 48 h (100 = growth as untreated, 0 = no growth, -100 = all killed)
What all share (conditions): 10 µM unless noted

The structures appear in SMILES notation. The panel holds about 83,000 compounds, 20% with a hit somewhere; the sample as a whole holds those more often.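 Note: values are percent growth. 100 is the growth of untreated cells, values between 100 and 0 indicate rising inhibition; between -100 and 0 indicates cell death.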 A number with no mark means an inactive call. Activity calls are given as the source filed them. How the source made its calls: active means growth percent below 10; inactive means the rest.

The results in this text go back to PubChem BioAssay (NCI).

Turning to `COc1cc(-c2nc3ccccc3[nH]2)ccc1OCc1nnc(-c2ccc(CC(C)C)cc2)o1`, the growth in the experiment on DU-145 prostate was 94%; in the experiment on K-562 leukemia it was 76%; with MALME-3M melanoma, 89.9%; in the experiment with MDA-MB-231 breast, 93.4%; in the experiment with RXF 393 renal, 71.2%; in the experiment with SF-268 CNS, 99.9%. For the same compound, the growth in the experiment with SF-295 CNS is 99.3%; with SF-539 CNS, 105%; in the experiment on UACC-257 melanoma it was 104%; in the experiment with M14 melanoma it was 98.3%; in the experiment with HCT-15 colon, 76.5%; in the experiment with HT29 colon, 75.2%. For the same compound, the growth in the experiment with SNB-75 CNS is 94.3%; in the experiment with SNB-19 CNS it was 91.8%; in the experiment with U251 CNS, 69.5%; with PC-3 prostate it was 86%; in the experiment with UACC-62 melanoma, 92.7%; in the experiment with LOX IMVI melanoma it was 103%. Further, the growth in the experiment on SK-MEL-28 melanoma is 93.5%.

`COc1ccc(/C=C\c2cc(OC)c(OC)c(OC)c2)cc1OC(=O)c1cccc(Cn2cc(CCOC(=O)[C@H](N)Cc3cn(C)c4ccccc34)nn2)c1`: the growth in the experiment on DU-145 prostate was -8.08% (active); in the experiment on K-562 leukemia, 4.84% (active); in the experiment with MALME-3M melanoma it was 65.4%; with MDA-MB-231 breast, 42.8%; in the experiment with RXF 393 renal, 34.9%; with SF-268 CNS, 23.1%. Also, the growth with SF-295 CNS is 14.2%; in the experiment on SF-539 CNS it was -13.6% (active); in the experiment with UACC-257 melanoma it was 68.2%; in the experiment with M14 melanoma, 9.47% (active); in the experiment on HCT-15 colon, 12.4%; in the experiment on HT29 colon it was 8.6% (active). Moreover, the growth is 22.9% in the experiment with SNB-75 CNS; 31.2% with SNB-19 CNS; 19.2% in the experiment on U251 CNS; 18.8% in the experiment with PC-3 prostate; 42.7% in the experiment with UACC-62 melanoma; 22.3% in the experiment with LOX IMVI melanoma. For the same compound, the growth with SK-MEL-28 melanoma is 63.1%.

Regarding `CC[C@@H](C(=O)[C@@H](C)[C@@H](O)[C@H](C)[C@@H]1O[C@@H]([C@@H](CC)C(=O)O)CC[C@@H]1C)[C@H]1OC2(C=C[C@@H](O)[C@]3(CC[C@@](C)([C@H]4CC[C@](O)(CC)[C@H](C)O4)O3)O2)[C@H](C)C[C@@H]1C` (some centres not stated), the growth with DU-145 prostate was 45.8%; with K-562 leukemia, -33.8% (active); in the experiment on MALME-3M melanoma it was -90.7% (active); with MDA-MB-231 breast, -39% (active); with RXF 393 renal it was -32.6% (active); in the experiment on SF-268 CNS, 27.4%. The growth with SF-295 CNS was 1.38% (active); in the experiment on SF-539 CNS, -28.1% (active); with UACC-257 melanoma, 7.26% (active); in the experiment on M14 melanoma, -86.7% (active); with HCT-15 colon, 19.8%; in the experiment on HT29 colon, 13.5%. Besides, the growth with SNB-75 CNS was -28.8% (active); in the experiment on SNB-19 CNS, -33.7% (active); in the experiment with U251 CNS it was 0.353% (active); with PC-3 prostate, 31.2%; with UACC-62 melanoma it was -96.2% (active); with LOX IMVI melanoma, 8.3% (active). Moreover, the growth in the experiment with SK-MEL-28 melanoma was -89.8% (active).

Regarding `O=C(O)c1ccc(N=CC(=O)c2ccc(-c3ccccc3)cc2)cc1`, the growth in the experiment with DU-145 prostate was 112%; in the experiment on K-562 leukemia it was 116%; in the experiment on MALME-3M melanoma it was 97.7%; in the experiment with MDA-MB-231 breast, 101%; in the experiment on RXF 393 renal it was 118%; in the experiment with SF-268 CNS, 109%. Further, the growth is 104% in the experiment with SF-295 CNS; 104% in the experiment with SF-539 CNS; 93.1% with UACC-257 melanoma; 94.1% in the experiment on M14 melanoma; 113% in the experiment on HCT-15 colon; 103% with HT29 colon. The growth with SNB-75 CNS was 109%; in the experiment on SNB-19 CNS, 101%; in the experiment with U251 CNS, 98.5%; in the experiment with PC-3 prostate it was 86.2%; in the experiment with UACC-62 melanoma, 93.5%; with LOX IMVI melanoma, 101%. In addition, in the experiment with SK-MEL-28 melanoma, the growth is 101%.

Take `COc1ccc(/C=N/C2=C(C#N)C(c3ccc(N(C)C)cc3)c3ccc4ccccc4c3O2)cc1` (configuration not stated): the growth in the experiment on DU-145 prostate was 81.5%; in the experiment on K-562 leukemia, 14.7%; in the experiment on MALME-3M melanoma it was 72%; with MDA-MB-231 breast, 52.5%; with RXF 393 renal, 67.2%; in the experiment on SF-268 CNS it was 63.1%. Besides, the growth with SF-295 CNS is 39.1%; with SF-539 CNS, 51.8%; with UACC-257 melanoma, 79.3%; in the experiment on M14 melanoma, 44%; in the experiment with HCT-15 colon, 38.7%; in the experiment on HT29 colon it was 48.4%. Further, the growth is -7.87% (active) in the experiment on SNB-75 CNS; 68% in the experiment with SNB-19 CNS; 71.1% with U251 CNS; 52.5% with PC-3 prostate; 48.3% in the experiment on UACC-62 melanoma; 37.3% with LOX IMVI melanoma. Also, the growth with SK-MEL-28 melanoma was 74.4%.

For the compound `O=C(/C=C/c1cc(CN2CCOCC2)c(O)c2ncccc12)c1cc(CN2CCOCC2)c(O)c2ncccc12`, the growth was 26.9% with DU-145 prostate; 10.4% with K-562 leukemia; 38.9% in the experiment on MALME-3M melanoma; 30.6% in the experiment with MDA-MB-231 breast; 35.3% with RXF 393 renal; 30.2% in the experiment on SF-268 CNS. Also, the growth in the experiment with SF-295 CNS is 14.7%; in the experiment on SF-539 CNS, 15%; in the experiment with UACC-257 melanoma it was -6.41% (active); in the experiment on M14 melanoma, 31.3%; in the experiment with HCT-15 colon, 16.2%; in the experiment with HT29 colon it was 16.8%. Further, the growth in the experiment with SNB-75 CNS was 32.2%; with SNB-19 CNS it was 20.7%; with U251 CNS it was 3.35% (active); with PC-3 prostate, 23.7%; in the experiment on UACC-62 melanoma, 10.1%; in the experiment on LOX IMVI melanoma, 19.3%. Besides, in the experiment on SK-MEL-28 melanoma, the growth is 37%.

On to `COc1cc2c(cc1-c1c(C)noc1C)ncc1nc(C3CCCCC3)n([C@H](C)COC(F)F)c12`, for which the growth in the experiment on DU-145 prostate is 63.8%; with K-562 leukemia, 24.6%; in the experiment on MALME-3M melanoma, 69.3%; with MDA-MB-231 breast, 41.9%; in the experiment on RXF 393 renal it was 52.6%; with SF-268 CNS, 58.8%. The growth in the experiment on SF-295 CNS is 52.4%; in the experiment with SF-539 CNS it was 34.7%; in the experiment on UACC-257 melanoma, 31.4%; with M14 melanoma, 39.9%; with HCT-15 colon, 15.1%; in the experiment with HT29 colon, 19.3%. For the same compound, the growth in the experiment with SNB-75 CNS was 41%; in the experiment with SNB-19 CNS, 45.4%; in the experiment on U251 CNS, 45.7%; in the experiment with PC-3 prostate it was 35%; in the experiment on UACC-62 melanoma, 22.8%; in the experiment with LOX IMVI melanoma, 11%. Further, in the experiment with SK-MEL-28 melanoma, the growth is 49.9%.

Turning to `C[n+]1ccccc1/C=C/c1ccc2cccc(O)c2n1`, the growth is 102% with DU-145 prostate; 102% in the experiment with K-562 leukemia; 146% in the experiment on MALME-3M melanoma; 93.3% in the experiment on MDA-MB-231 breast; 48.4% with RXF 393 renal; 97.1% in the experiment on SF-268 CNS. In addition, the growth with SF-295 CNS was 109%; with SF-539 CNS it was 109%; with UACC-257 melanoma, 97.5%; in the experiment on M14 melanoma it was 103%; with HCT-15 colon, 106%; with HT29 colon, 101%. For the same compound, the growth is 86.8% in the experiment with SNB-75 CNS; 97% in the experiment on SNB-19 CNS; 100% in the experiment on U251 CNS; 94.7% in the experiment on PC-3 prostate; 105% with UACC-62 melanoma; 104% with LOX IMVI melanoma. Besides, the growth with SK-MEL-28 melanoma was 95.7%.
